Rows were chosen to be rich in hits. Some 11% of all compounds tested hit in one or more screens of this group.
Pf growth 96h – P. falciparum growth inhibition at 96 hour, primary screen for plastid delayed-death inhibitors; P. falciparum luciferase reporter growth, 96 h; Potency, µM (doses to about 28.7 µM), for the others: top-dose activity change, negative = inhibition, actives largely listed as inhibitors; 6.9% of 320,000 active; AID 504834
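Compounds incubated with erythrocytes infected by luciferase-expressing P. falciparum (2% hematocrit, 0.05% parasitemia final) for 96 hours, 37 C in 5% CO2. Growth inhibition scored as decreased luciferase luminescence.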
AMA1-RON2 inh – disrupts binding of P. falciparum AMA1 to RON2; AlphaScreen AMA1-biotinylated RON2 peptide binding; Potency, µM (titrated, usually from 58.2 µM), for the others: at the highest dose activity change, negative = inhibition, actives largely listed as inhibitors; 0.2% of 360,000 active; AID 720542;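 further: 0% = vehicle wells and -100% = peptide control; nearly all actives have a fitted effect of over 45% in size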
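AMA1 (3D7) with his tag at 25 nM final met compounds first, then biotinylated RON2 peptide at 25 nM; detection used donor plus acceptor beads, 10 µg/mL apiece, read by AlphaScreen after 30 min at room temperature.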
HCV inh – HCV inhibition; Huh7.5.1 HCVcc-Cre infection, luciferase reporter, 44 h; Potency, µM (doses to about 41.8 µM), inactives show top-dose activity change, negative = inhibition, usual class: inhibitors; 3.4% of 340,000 active
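1,000 cells/well; 4 h culture; + compound; + HCVcc-Cre (~0.5 moi); 44 h; luciferase substrate, RT 15 min; read 15 sec.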
AmpC inh detg – inhibitors of E. coli AmpC beta-lactamase with detergent. Potency, µM (top dose mostly 114 µM), without a hit: top-dose activity change, negative = inhibition, most hits filed as inhibitors. 0.041% of 370,000 active. AmpC hydrolysis of nitrocefin, absorbance 480 nm, 0.01% Triton. AID 485294;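 further: 0% = no-compound wells and -100% = no-enzyme wells; nearly all actives have a fitted effect of over 25% in size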
Target sequence (P00811 whole entry, looked up): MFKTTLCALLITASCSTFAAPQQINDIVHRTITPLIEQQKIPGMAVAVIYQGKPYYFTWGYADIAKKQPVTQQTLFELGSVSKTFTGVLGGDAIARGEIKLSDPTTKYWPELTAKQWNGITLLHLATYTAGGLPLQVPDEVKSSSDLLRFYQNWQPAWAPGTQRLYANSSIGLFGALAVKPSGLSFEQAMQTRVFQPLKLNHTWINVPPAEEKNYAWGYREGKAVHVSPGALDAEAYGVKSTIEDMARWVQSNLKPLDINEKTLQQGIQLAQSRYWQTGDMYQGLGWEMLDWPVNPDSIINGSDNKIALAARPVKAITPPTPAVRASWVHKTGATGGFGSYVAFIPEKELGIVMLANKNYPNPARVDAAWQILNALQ
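AmpC (5.3 nM in the dispensed reagent) in 20 mM phosphate pH 7.0 with 0.01% (detergent screen) or 0.0001% Triton X-100 was preincubated with compounds for 15 min at room temperature. Nitrocefin was then added from an 800 uM solution, and hydrolysis was followed at 480 nm.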
Pf growth 48h – inhibits P. falciparum growth in the first generation, 48 h; Potency, µM (series often up to 28.7 µM), for inactives: at the highest dose activity change, negative = inhibition, usual class: inhibitors; 5.9% of 310,000 active; P. falciparum luciferase growth in erythrocytes, 48 h
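Growth was read as firefly luciferase luminescence after a 48 h, 37 C, 5% CO2 exposure of compounds to reporter-bearing P. falciparum cultures (0.1% parasitemia, 2% hematocrit final) in Albumax-supplemented RPMI 1640.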
AmpC no deterg – blocks E. coli AmpC beta-lactamase in detergent-free assay | P00811 | AmpC nitrocefin hydrolysis, absorbance 480 nm, 0.0001% Triton | Potency, µM (series often up to 57.1 µM), inactives show at the top dose activity change, negative = inhibition, most hits filed as inhibitors | 0.52% of 330,000 active | AID 485341;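 further: plate controls were no compound for no effect and no enzyme for full effect; nearly all actives have a fitted effect of over 20% in size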
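AmpC (5.3 nM in the dispensed reagent) in 20 mM phosphate pH 7.0 with 0.01% (detergent screen) or 0.0001% Triton X-100 was preincubated with compounds for 15 min at room temperature. Nitrocefin was then added from an 800 uM solution, and hydrolysis was followed at 480 nm.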
* hit, by the source's call; i = inactive; ? = inconclusive; / = no result given. The call rests on the fitted dose curve; in most records, active means well fitted curve in the direction sought with a large enough effect; inconclusive means small, poorly fitted or top-dose-only effect, or another doubt; inactive means no such curve, though single readings can be large; an effect the other way counts as inactive or inconclusive. Unless noted, on the % scale 0 is the no-effect control and ±100 the full control effect; potency means the concentration at half of the fitted maximal effect.

SMILES	Pf growth 96h	AMA1-RON2 inh	HCV inh	AmpC inh detg	Pf growth 48h	AmpC no deterg
Cc1ccc(S(=O)(=O)N2CCN(C(=O)c3ccc(COc4ccccc4)o3)CC2)cc1	9.3µM*	-4%	?	6%	12µM*	28%
CCc1cccc(NC(=O)c2cnc(SC)nc2-c2ccccc2)c1	/	/	/	-3%	/	/
COc1ccc(C2c3ccc4ccccc4c3Oc3ncn(CCO)c(=N)c32)cc1 (stereo not drawn)	0%	-13%	?	-3%	?	51%
COc1ccc(Cl)cc1S(=O)(=O)N(C)CC(=O)NCCCn1ccnc1	34%	4%	24%	-1%	16%	0%
CC(=O)Nc1ccccc1C(=O)C(=O)Nc1cccc(C(=O)N2CCC3(CC2)OCCO3)c1	1.9µM*	-3%	-7%	6%	8%	-3%
CCOc1cc2[nH]c(=O)n(Cc3ccc(C(=O)N4CCN(c5ccccc5)CC4)cc3)c(=O)c2cc1OCC	/	/	/	-4%	/	/
COc1ccc(C(O)(CCc2ccccc2)CCN2CCCCC2)cc1 (stereo not drawn)	9%	1%	32µM*	10%	?	58%
O=C(Nc1ccc(F)cc1)N1CCN(c2ccccc2F)CC1	/	/	/	15%	/	/
COC(=O)/C(C#N)=C/c1c(N2CCN(c3ccccc3)CC2)nc2c(C)cccn2c1=O	?	-26%	?	-1%	9.3µM*	57%
COc1ccc(NS(=O)(=O)c2c(C)nc3scc(C)n3c2=O)cc1	/	/	/	12%	/	/
O=C(Nc1cccc(S(=O)(=O)N2CCOCC2)c1)[C@@H]1CCCN1S(=O)(=O)c1ccc(Cl)cc1	1.9µM*	-8%	?	-2%	?	14%
CCC1CCCCN1CC(=O)c1c(C)[nH]c2cc(C)ccc12 (stereo not drawn)	5%	-5%	-5%	-3%	0%	-10%
Cc1cc(N2CCOCC2)nc2ccc(NC(=O)CCC(=O)N3CCN(c4ccccc4)CC3)cc12	?	-29%	?	?	-28%	159%
CCOC(=O)c1c(S(=O)(=O)N2CCC(C(=O)Nc3ccc(OCC)cc3)CC2)c(C)n(C)c1C	/	/	/	-4%	/	/
CCOc1cc(/C=N/Nc2nc(=O)[nH]nc2C)ccc1O	17%	65%	-3%	-17%	2.3µM*	-26%
CN(CC(=O)Nc1ccc(F)cc1)C(=O)c1ccc(-c2ccc(F)cc2)o1	/	-3%	/	/	/	/
Cc1cccc(NC(=O)CSc2nc(-c3ccccc3)cc(=O)[nH]2)c1C	/	/	/	-4%	/	/
COc1ccc(S(=O)(=O)N2CCCCC2)cc1NC(=O)CSc1ncccn1	12µM*	0%	15%	-10%	?	-26%
CC(C)Oc1ccc(S(=O)(=O)N2CCOCC2)cc1NC(=O)C1CCCCC1	?	-4%	-4%	0%	?	59%
COc1cc(OC)cc(C(=O)Nc2ccc(Nc3ccccc3)cc2)c1	-84%	-29%	8.9µM*	-4%	32%	-22%
O=C(CSc1nc2ccccc2c2c1CCCC2)N1CCOCC1	9.3µM*	1%	?	4%	3%	100%
Oc1ccc(/C=N/n2cc(-c3ccccc3)[nH]c2=S)cc1	?	92%	-26%	?	?	32µM*
COC(=O)CN1C(=O)C(C)(C)Oc2ccc(C(=O)NC3CCCC3)cc21	6%	12%	13%	-11%	-5%	-10%
COc1cc(C)c(Cl)cc1S(=O)(=O)NCc1ccncc1	?	/	-2%	8%	-6%	7%
O=C(Nc1cnn(Cc2ccc(Cl)cc2Cl)c1)c1noc2c1CCc1ccccc1-2	/	/	/	31%	/	/
SMILES	Pf growth 96h	AMA1-RON2 inh	HCV inh	AmpC inh detg	Pf growth 48h	AmpC no deterg
CCOc1ccc(NC(=O)CN(C)C(=O)CC2CCCC2)cc1OCC	13µM*	8%	-8%	2%	?	6%
COc1ccc(NC(=O)N2c3ccc(OC)cc3C(C)=CC2(C)C)cc1	0%	-10%	8%	?	14%	-58%
CC(=O)Nc1ccccc1C(=O)C(=O)Nc1ccccc1	7.4µM*	10%	-13%	-10%	64%	-33%
CCCN(CCC)CC(O)COc1ccc([N+](=O)[O-])cc1 (stereo not drawn)	15µM*	13%	-17%	7%	?	-18%
CCCCNc1c(-c2ccc(-c3ccc(C(C)=O)cc3)c(OC)c2)nc2cnccn12	?	19%	?	-9%	9.3µM*	115%
Cc1c(C(=O)Nc2ccc(F)cc2)oc2ccc(S(=O)(=O)N3CC(C)CC(C)C3)cc12 (stereo not drawn)	/	-11%	?	-10%	10µM*	-25%
COc1ccccc1NC(=O)Nc1nc(CC(=O)N2CCN(c3ccc(F)cc3)CC2)cs1	?	-23%	11µM*	0%	9.3µM*	19%
COc1ccc(CNc2ncnc3c2[nH]c2ccccc23)cc1	1.7µM*	-27%	5µM*	5%	2.3µM*	-47%
COc1ccc(CN2C(=O)C(CC(C)C)Nc3ncnc(N4CCN(c5ccccn5)CC4)c32)cc1 (stereo not drawn)	?	0%	0%	0%	?	63%
O=C(Cn1c(=O)nc(-c2ccccc2F)c2cc(Cl)ccc21)N1CCN(c2ccccc2F)CC1	/	/	/	-3%	/	/
CCN1CCN(c2ccc(S(=O)(=O)N3CCOCC3)cc2NC(=O)c2ccc(F)cc2Cl)CC1	?	-11%	1%	-1%	?	101%
CC(C)CC(=O)Nc1ccc(Oc2ccc3c(c2)C(=O)NC3=O)cc1	13µM*	2%	12%	-3%	15%	-44%
Cc1c(Cl)cccc1NC(=O)CSc1nc(=O)n(Cc2ccccn2)c2c1CCC2	/	/	/	2%	/	/
O=C(Nc1cccc(Cl)c1)NC1CCN(C2CCCCC2)C1 (stereo not drawn)	12µM*	-5%	?	-4%	?	-19%
Cc1nonc1OCCNCc1c(C(=O)N2CCCCCCC2)nc2ccc(Cl)cn12	18%	35%	-15%	8%	3.7µM*	108%
C=CCN1C(=O)/C(=C\c2ccc(OC(=O)c3ccco3)c(OC)c2)SC1=S	?	-12%	-15%	5%	-26%	-38%
S=C(NNc1ccnc2cc(Cl)ccc12)Nc1ccc(Cl)cc1Cl	0.74µM*	31%	5.6µM*	-13%	1.9µM*	-49%
COc1cc2c(cc1OC)/C(=C/C(=O)c1ccc([N+](=O)[O-])c(C)c1)NCC2	5.2µM*	-6%	?	-4%	9.3µM*	11%
O=C(CN(c1ccc(Cl)cc1)S(=O)(=O)c1ccc(Cl)c([N+](=O)[O-])c1)NCCc1ccc(F)cc1	12µM*	-4%	?	-3%	?	32µM*
CCOC(=O)C1=C(CC)Nc2ccccc2N=C1NC(=O)c1cccc(S(=O)(=O)N2CCOCC2)c1	?	-3%	-3%	?	?	-2%
CCOC(=O)C1(c2ccccc2)CCN(CCC(=O)Nc2ccccc2OC)CC1	?	6%	-12%	0%	?	44%
CC(C)(C)c1ccc(CN(Cc2ccccc2)C(c2ccccn2)c2nnnn2C(C)(C)C)cc1 (stereo not drawn)	/	-10%	10µM*	1%	1.7µM*	3%
